hcDAF-12 act – H. contortus DAF-12 activation, primary screen; 1.4% of 370,000 active; activation, % at 6.8 µM; HEK293 hcDAF-12 lit1-tk-luc reporter, luminescence; 0% DMSO, 100% Δ7-dafachronic acid;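 active = activation above the mean of all tested compounds plus 3 SD, cut at about 5.5% in these data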;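 note: 100% = response to 3 µM Δ7-dafachronic acid high control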
DAX1 inh-1 – inhibitors of DAX1 repression of SF-1 activated StAR promoter. HEK293T StAR-luciferase reporter, SF-1/DAX-1 repression relief. inhibition, % at 6.8 µM. 1.1% of 370,000 active;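 active = inhibition above the mean over all tested compounds plus 3 SD, cut at about 3.6% in these data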;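 note: 0% = DAX-1 cells with DMSO and 100% = cells lacking DAX-1 with DMSO; higher inhibition means more luminescence from relief of DAX-1 repression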
AHR act – activates the human aryl hydrocarbon receptor | 2.5% of 320,000 active | activation, % at 5 µM | P35869 | AHR-responsive luciferase reporter cells, luminescence; in the data active = activation above about 47%;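 note: 0% = vehicle wells and 100% = reference agonist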
Target sequence (P35869 whole entry, looked up): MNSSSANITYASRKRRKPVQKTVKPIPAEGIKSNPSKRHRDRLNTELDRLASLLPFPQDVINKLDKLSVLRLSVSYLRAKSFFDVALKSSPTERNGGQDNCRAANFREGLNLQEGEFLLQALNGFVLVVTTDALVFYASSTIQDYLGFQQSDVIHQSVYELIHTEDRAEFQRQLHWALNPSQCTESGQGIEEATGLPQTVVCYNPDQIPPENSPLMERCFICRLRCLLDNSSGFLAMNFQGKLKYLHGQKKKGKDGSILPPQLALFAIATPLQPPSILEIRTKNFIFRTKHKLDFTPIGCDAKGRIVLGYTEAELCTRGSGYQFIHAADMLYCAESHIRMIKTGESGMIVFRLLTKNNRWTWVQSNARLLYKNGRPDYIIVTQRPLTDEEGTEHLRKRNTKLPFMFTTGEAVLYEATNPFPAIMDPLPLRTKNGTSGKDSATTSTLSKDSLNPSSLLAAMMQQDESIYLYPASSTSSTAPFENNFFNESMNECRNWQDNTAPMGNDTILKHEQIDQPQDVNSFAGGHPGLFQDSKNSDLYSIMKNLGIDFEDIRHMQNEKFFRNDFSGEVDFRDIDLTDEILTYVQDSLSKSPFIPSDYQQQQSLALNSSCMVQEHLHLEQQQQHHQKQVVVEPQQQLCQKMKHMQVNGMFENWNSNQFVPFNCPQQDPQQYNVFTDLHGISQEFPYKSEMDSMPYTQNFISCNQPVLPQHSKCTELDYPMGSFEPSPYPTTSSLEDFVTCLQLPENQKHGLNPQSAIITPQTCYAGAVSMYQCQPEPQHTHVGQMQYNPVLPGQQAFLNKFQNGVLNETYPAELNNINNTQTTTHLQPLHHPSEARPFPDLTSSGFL
hgDAF12 agonist – activates the H. glycines DAF-12 receptor ligand-binding domain; HEK293 GAL4-hgDAF12 UAS-luciferase reporter, agonist luminescence; normalized to butyrate control; activation, % at 6.8 µM; 1.8% of 370,000 active;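 active = activation above a cutoff set at the mean of all screened compounds plus 3 SD, cut at about 10% in these data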;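 note: 0% = DMSO wells and 100% = sodium butyrate wells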
DAX1 inh-2 – NR0B1 (DAX1) inhibition; HEK293 Gal4-DAX1 luciferase reporter, luminescence; inhibition, % at 6.75 µM; 0.99% of 340,000 active; P51843; AID 504766;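 active = inhibition above the mean over all tested compounds plus 3 SD, cut at about 4.2% in these data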;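 note: 0% = DAX1-transfected cells with DMSO and 100% = empty-vector control cells with DMSO; inhibition shows as a rise in luminescence from relieved DAX1 repression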
ssDAF12 agonist – activators of S. stercoralis DAF-12 nuclear receptor; HEK293 ssDAF-12/GRIP1 lit1-tk-luc reporter, luminescence; % of 3 µM dafachronic acid response; activation, % at 6.8 µM; 1% of 370,000 active;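 active = activation above the mean over all tested compounds plus 3 SD, cut at about 0.9% in these data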;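 note: 0% = DMSO-only wells and 100% = 3 µM delta7-dafachronic acid wells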
The depositor's hits bear a star; · = no result shown. Rows were chosen to be rich in hits. Some 5.7% of all compounds tested hit in one or more screens of this group.

SMILES	hcDAF-12 act	DAX1 inh-1	AHR act	hgDAF12 agonist	DAX1 inh-2	ssDAF12 agonist
Nc1c(C(=O)N2CCN(c3ccccc3)CC2)nnn1Cc1ccc(Cl)cc1	-3.4	-1.5	·	0.9	·	-1.5
Cc1sc2ncnc(N3CCC(C(=O)Nc4nnc(SCc5ccccc5F)s4)CC3)c2c1C	1.4	0.3	-1.7	-0.7	0.2	-1.1
Cc1ccnc(NC(=S)NC(=O)/C=C/c2ccco2)c1	2.7	0.6	26.9	6.7	2.4	-0.3
COc1ccc(N=C(NN)c2ccc3ccccc3n2)cc1	-5.3	-2.8	70.7*	-16.5	-1.9	-2.6
CN1CCN(C(=O)c2cc3ccccc3[nH]2)CC1	1.6	0.1	17.8	2.1	0.1	0.1
COc1ccc(C2CC(c3ccc(F)cc3)n3nc(NC(=O)c4ccco4)nc3N2)cc1 (configuration not stated)	-0.6	-0.6	2.2	-0.7	4.8*	-1.3
Cn1c(-c2ccccc2)cc2onc(-c3ccccc3)c2c1=O	5.6*	2.9	-10.4	4.1	1.9	0.1
CS(=O)(=O)c1ccc2nc(NC(=O)CCC(=O)c3cccs3)sc2c1	-0.4	-0.7	52.5*	5.1	1.3	-1.2
O=C(CSc1nc2ccccc2c(=O)n1NC(=O)c1ccccc1)c1ccccc1	4.5	2.6	1.4	11.6*	2.6	1.2*
Cc1nnsc1-c1c(C(=O)N2CCOCC2)c(C)nn1-c1ccccc1	0.1	0.2	0.3	0.6	-0.3	-1.1
CCN(CC)c1nc(NN)nc(Nc2ccc(C)c(Cl)c2)n1	1.5	0.6	28.8	-2.7	1.0	-1.9
CCOC(=O)[C@@]12CCC3=C1N(CCC3)C(=O)[C@H](CC(=O)NCc1ccccc1)C2	0.3	0.2	·	-1.1	·	-1.0
O=C(NNC(=S)Nc1ccccc1)c1ccc2ncccc2c1	-0.5	2.5	-2.0	7.1	1.2	-1.7
CCc1[nH]c(C(=O)O)c(C)c1C(=O)OC	1.1	0.5	-0.1	-2.0	1.4	-1.2
CC(CCN1CCC(C(O)(c2ccccc2)c2ccccc2)CC1)Oc1cc(F)cc(C#N)c1 (configuration not stated)	2.8	0.2	·	-1.4	·	-1.1
O=C(NN1C(=O)C2C(C1=O)C1C=CC2C12CC2)c1cccc(Cl)c1 (configuration not stated)	-1.2	0.0	0.1	-1.7	5.0*	-1.2
O=C(NN=C1c2ccccc2-c2ccccc21)c1cccc(Br)c1	1.6	0.4	56.1*	1.9	0.2	-0.6
Clc1ccc(-c2csc(N3CCc4ccccc4C3)n2)cc1	-1.0	-0.1	52.1*	0.5	0.4	0.1
CC1CCC(NC(=O)C2CC(=O)N(c3ccc(Cl)cc3)C2)CC1 (configuration not stated)	2.0	-1.2	1.4	0.3	0.6	-0.5
CCOC(=O)[C@H]1[C@H]2COc3ccc(OC)cc3[C@@H]2N2C(=O)CN(CCc3c[nH]c4ccccc34)C(=O)[C@@]12C	4.9	0.3	16.8	-1.3	0.5	1.0*
COc1ccccc1OCc1cc(C(=O)N(C)CCC2CCOCC2)no1	5.5	3.9*	·	9.8	3.0	0.5
Oc1ccc(C=Nc2ccccc2-c2nc3ccccc3[nH]2)c(O)c1	1.9	2.2	94.6*	9.0	-0.1	-1.0
C#CCSc1nnc(-c2ccc(O)cc2)o1	2.0	0.9	-1.9	11.1*	0.8	-0.6
CC(C)(C)c1cc[n+](-c2[nH]c(=O)sc2/C=N/N=C(\[O-])c2cccnc2)cc1	2.5	0.7	2.5	0.4	1.4	-0.7
Cc1ccccc1CNC(=O)c1ccc2ccccc2n1	-1.1	-0.4	2.5	0.1	0.3	-1.3
SMILES	hcDAF-12 act	DAX1 inh-1	AHR act	hgDAF12 agonist	DAX1 inh-2	ssDAF12 agonist
CC(C)Nc1ncnc2c1ncn2[C@H]1CN(Cc2ccc3c(c2)OCO3)C[C@@H](CO)O1	-0.4	-0.9	·	-1.8	·	-1.4
C[C@@H]1CN([C@H](C)CO)C(=O)c2cc(Br)cnc2O[C@H]1CN(C)C(=O)c1ccc(F)cc1	0.7	0.2	·	2.0	·	-1.2
COc1cccc(-c2ccc(C#N)c(SCC(=O)NCCc3ccccc3)n2)c1	-1.4	0.2	6.1	0.0	0.7	1.0*
CN(C)CCCN1C(=O)c2cc3ccccc3cc2C1=O	-0.6	0.5	-1.6	3.8	0.3	0.1
COC(=O)c1nc2cc3c(cc2c(C)c1C(=O)OC)OCO3	0.5	-0.2	1.3	0.1	0.0	-1.4
COc1ccc(C(=O)c2ccccc2)cc1	2.5	0.8	6.2	-0.3	1.8	15.7*
COC(=O)[C@@H](N[C@H](/C=C/c1ccccc1)[C@@H](O)Cc1ccccc1)C(C)C	-1.4	-0.1	·	-0.3	·	-1.0
O=C(c1cc2cc(Cl)ccc2oc1=O)N1CCCC1	-0.9	-0.6	-1.8	-2.3	-1.6	-0.7
CCOC(=O)c1[nH]c2cc3c(cc2c1NC(=O)CN1CC(C)CC(C)C1)OCO3 (configuration not stated)	2.2	0.9	55.7*	-0.5	0.4	-0.1
Cc1ccccc1Cn1c(=O)n(Cc2ccco2)c(=O)c2ccccc21	-1.0	-1.0	-2.4	-1.3	4.5*	-1.6
CCC(=O)N1c2ccc(C)cc2C2=NNC(=S)NC21O (configuration not stated)	-2.1	0.4	61.8*	1.1	1.7	-1.3
Cn1c(=NC(=O)C2=NNC(=O)CC2)sc2ccccc21	-1.2	1.3	2.0	0.9	0.3	-1.9
COc1ccc(C2C=C(c3ccc(C)cc3)Nc3ncnn32)cc1 (configuration not stated)	2.5	0.8	·	11.5*	-1.1	-0.3
CCOc1ccc(C(=O)NC(C(=O)NCCc2ccc(OC(F)F)cc2)C(C)C)cc1 (configuration not stated)	-0.1	-0.1	4.9	-2.5	-1.2	-1.3
O=C(NCc1ccc(F)cc1F)[C@@H]1CCCN1C(=O)[C@@H]1CCCN1	-0.9	0.3	·	-0.1	·	0.0
O=C(Cc1ccccc1)Nc1ccc(C(=O)O)cc1	-1.2	0.8	-2.6	0.3	0.2	0.0
Cc1ccc(-n2ncc3c(NCc4cccnc4)ncnc32)c(C)c1	-5.0	-2.0	-0.6	-7.5	-2.7	-1.9
CC(=O)NCCC(=O)Nc1cc(S(=O)(=O)N2CCCCC2)ccc1Oc1ccccc1	-1.0	0.0	-1.0	-1.2	0.3	-1.1
Cc1ccnc(NC(=O)Nc2ccc3c(c2)OCO3)c1	2.2	2.7	9.1	12.1*	1.9	-0.8
S=c1[nH]ccn1-c1c(Cl)cccc1Cl	6.5*	0.0	21.4	10.0	0.1	0.5
CCOC12NC(=O)CC(=O)N1C(c1ccccc1)=CS2 (configuration not stated)	0.3	0.4	-1.4	4.0	4.5*	-0.7
O=c1[nH]c2ccccc2nc1/C=C/c1ccccc1	6.4*	2.6	56.5*	12.1*	1.1	0.8
Cc1ccccc1NC(=O)COC(=O)/C=C/c1cn(-c2ccccc2)nc1-c1cccnc1	0.3	-0.4	2.9	-0.4	0.3	1.1*
Cc1nn2c(-c3ccncc3)ccnc2c1Cl	0.4	0.1	-2.1	11.7*	0.1	-1.4
CC(OC(=O)c1cccc(-n2cnnn2)c1)C(=O)NC1(C#N)CCCCC1 (configuration not stated)	-2.3	-0.1	-0.9	0.0	0.1	-1.1
